Of roughly 7,900 targets only a part is listed; those with a hit were picked by preference. About 0.6% of all pairs of compound and target were hits.
Tests used:
Test in all cases: log2 fold change, soluble protein after heating vs DMSO (PISA); higher = thermal stabilisation; K562 cells, 10 uM, 30 min; active = over 0.2 and 3.5 SD of the protein, either way, in both replicates (recomputed)
IRAK-1-4 Inhibitor I = compound: C1COCCN1CCN2C3=CC=CC=C3N=C2NC(=O)C4=CC(=CC=C4)[N+](=O)[O-] [IRAK-1-4 Inhibitor I]
In short: (§1)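 K562 cells (2×10^6 cells/mL) were treated with 10 μM compound for 30 min, and aliquots were heated for 3 min over 48°C-58°C. Pooled aliquots were extracted in PBS with 0.5% NP-40 at 4°C, and the supernatant after 21,000xg for 90 min was measured by TMTpro 16plex LC-MS/MS with channel sums equalised. Reported thermal stability, relative to control samples and from duplicates, is a log2 fold change.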

ibrutinib = compound: C=CC(=O)N1CCC[C@@H](n2nc(-c3ccc(Oc4ccccc4)cc3)c3c(N)ncnc32)C1 [ibrutinib]
In short: as §1

[1] = compound: CC(=O)c1cnc2ccc(-c3cc(Cl)c(O)c(Cl)c3)nc2c1N[C@H]1CC[C@H](CN(C)C)CC1
In short: as §1

ralimetinib = compound: CC(C)(C)Cn1c(N)nc2ccc(-c3[nH]c(C(C)(C)C)nc3-c3ccc(F)cc3)nc21 [ralimetinib]
In short: as §1

[2] = compound: CC(C)(O)CC(=O)NCCn1ccc2ncnc(Nc3ccc(Oc4cccc(C(F)(F)F)c4)c(Cl)c3)c21
In short: as §1

[3] = compound: CC(C)C1=C2N=C(C=C(N2N=C1)NCC3=CC=CC=C3)NCCCCCCN
In short: as §1

[4] = compound: CC(C)C[C@@H](C=O)NC(=O)[C@H](CC(C)C)NC(=O)[C@H](CC(C)C)NC(=O)OCc1ccccc1
In short: as §1

pinometostat = compound: CC(C)N(C[C@H]1O[C@@H](n2cnc3c(N)ncnc32)[C@H](O)[C@@H]1O)[C@H]1C[C@@H](CCc2nc3cc(C(C)(C)C)ccc3[nH]2)C1 [pinometostat]
In short: as §1

[5] = compound: CC1=C(C(CC(=O)N1)C2=CC=C(C=C2)C(F)(F)F)C(=O)NC3=C(C=C4C(=C3)C=NN4)F
In short: as §1

[6] = compound: CC1=C(C2=C(C=C1)C(=O)C3=CC=CC=C3N2CCCN)C
In short: as §1

[7] = compound: CC1=C(C=C(C=C1)NC(=O)C2=CC(=CC=C2)C(C)(C)C#N)NC3=CC4=C(C=C3)N=CN(C4=O)C
In short: as §1

[8] = compound: CC1=C(C=C(C=C1)NC(=O)C2=CC(=CC=C2)N(C)C)NC(=O)C3=CC=C(C=C3)O
In short: as §1

[9] = compound: CC1=CC=C(C=C1)SC2=C3C=C(SC3=CN=C2)C(=O)N
In short: as §1

[10] = compound: CC1=NC(=CC=C1)C2=C(N=C(N2)C(C)(C)C)C3=CC4=NC=CN=C4C=C3
In short: as §1

Nexturastat A = compound: CCCCN(Cc1ccc(C(=O)NO)cc1)C(=O)Nc1ccccc1 [Nexturastat A]
In short: as §1

vemurafenib = compound: CCCS(=O)(=O)Nc1ccc(F)c(C(=O)c2c[nH]c3ncc(-c4ccc(Cl)cc4)cc23)c1F [vemurafenib]
In short: as §1

[11] = compound: CCCS(=O)(=O)Nc1ccc(F)c(C(=O)c2c[nH]c3ncc(Cl)cc23)c1F
In short: as §1

[12] = compound: CCCc1cc(C)[nH]c(=O)c1CNC(=O)c1cc(-c2ccnc(N3CCN(C)CC3)c2)cc2c1cnn2C(C)C
In short: as §1

givinostat = compound: CCN(CC)Cc1ccc2cc(COC(=O)Nc3ccc(C(=O)NO)cc3)ccc2c1 [givinostat]
In short: as §1

barasertib = compound: CCN(CCCOc1ccc2c(Nc3cc(CC(=O)Nc4cccc(F)c4)[nH]n3)ncnc2c1)CCOP(=O)(O)O [barasertib]
In short: as §1

Measured: log2 fold change

HNRNPUL2 (UniProt Q1KMD3)
inactive: IRAK-1-4 Inhibitor I -0.033 | ibrutinib -0.022 | [1] -0.014 | ralimetinib -0.033 | [2] 0.024 | [3] 0.117 | [4] 0.054 | pinometostat 0.107 | [5] -0.009 | [6] 0.023 | [7] 0.009 | [8] 0.008 | [9] -0.074 | [10] -0.032 | Nexturastat A 0.109 | vemurafenib -0.047 | [11] -0.027 | [12] -0.002 | givinostat 0.047 | barasertib -0.027

HAX1 (UniProt O00165)
Chain of UniProt O00165 (O00165 whole entry, looked up): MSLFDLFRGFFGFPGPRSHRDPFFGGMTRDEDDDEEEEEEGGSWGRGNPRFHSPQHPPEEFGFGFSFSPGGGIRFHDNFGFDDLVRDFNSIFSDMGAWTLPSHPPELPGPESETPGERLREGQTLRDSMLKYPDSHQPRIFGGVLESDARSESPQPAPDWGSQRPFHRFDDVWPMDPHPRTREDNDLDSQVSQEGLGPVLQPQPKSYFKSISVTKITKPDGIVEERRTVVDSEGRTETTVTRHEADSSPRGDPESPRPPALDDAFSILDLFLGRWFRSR
active: [3] -0.498
inactive: IRAK-1-4 Inhibitor I -0.017 | ibrutinib -0.036 | [1] -0.07 | ralimetinib 0.026 | [2] -0.156 | [4] 0.045 | pinometostat 0.107 | [5] 0.047 | [6] 0.065 | [7] -0.018 | [8] -0.101 | [9] 0.03 | [10] -0.058 | Nexturastat A 0.066 | vemurafenib -0.012 | [11] 0.082 | [12] 0.045 | givinostat 0.009 | barasertib 0.046

ICAM1 (UniProt P05362)
Chain of UniProt P05362 (P05362 whole entry, looked up): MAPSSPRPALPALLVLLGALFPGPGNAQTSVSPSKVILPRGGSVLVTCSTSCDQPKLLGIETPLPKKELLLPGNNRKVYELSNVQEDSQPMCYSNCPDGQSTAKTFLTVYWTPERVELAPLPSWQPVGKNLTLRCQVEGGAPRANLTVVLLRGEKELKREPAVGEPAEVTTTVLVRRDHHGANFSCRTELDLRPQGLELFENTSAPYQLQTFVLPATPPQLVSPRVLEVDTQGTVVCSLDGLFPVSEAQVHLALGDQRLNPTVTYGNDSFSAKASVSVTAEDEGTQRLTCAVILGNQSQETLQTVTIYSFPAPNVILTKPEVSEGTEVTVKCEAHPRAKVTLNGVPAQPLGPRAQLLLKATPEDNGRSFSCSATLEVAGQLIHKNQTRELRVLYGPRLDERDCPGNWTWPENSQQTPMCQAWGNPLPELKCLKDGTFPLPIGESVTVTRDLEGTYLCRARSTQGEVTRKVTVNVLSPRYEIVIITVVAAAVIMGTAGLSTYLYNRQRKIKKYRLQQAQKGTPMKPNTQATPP
inactive: IRAK-1-4 Inhibitor I 0.056 | ibrutinib 0.042 | [1] -0.039 | ralimetinib -0.02 | [2] 0.002 | [3] 0.157 | [4] -0.001 | pinometostat -0.009 | [5] -0.028 | [6] 0.045 | [7] -0.055 | [8] 0.016 | [9] 0.033 | [10] -0.016 | Nexturastat A 0.02 | vemurafenib 0.018 | [11] -0.034 | [12] 0.001 | givinostat -0.014 | barasertib -0.021

GMEB2 (UniProt Q9UKD1)
Chain of UniProt Q9UKD1 (Q9UKD1 whole entry, looked up): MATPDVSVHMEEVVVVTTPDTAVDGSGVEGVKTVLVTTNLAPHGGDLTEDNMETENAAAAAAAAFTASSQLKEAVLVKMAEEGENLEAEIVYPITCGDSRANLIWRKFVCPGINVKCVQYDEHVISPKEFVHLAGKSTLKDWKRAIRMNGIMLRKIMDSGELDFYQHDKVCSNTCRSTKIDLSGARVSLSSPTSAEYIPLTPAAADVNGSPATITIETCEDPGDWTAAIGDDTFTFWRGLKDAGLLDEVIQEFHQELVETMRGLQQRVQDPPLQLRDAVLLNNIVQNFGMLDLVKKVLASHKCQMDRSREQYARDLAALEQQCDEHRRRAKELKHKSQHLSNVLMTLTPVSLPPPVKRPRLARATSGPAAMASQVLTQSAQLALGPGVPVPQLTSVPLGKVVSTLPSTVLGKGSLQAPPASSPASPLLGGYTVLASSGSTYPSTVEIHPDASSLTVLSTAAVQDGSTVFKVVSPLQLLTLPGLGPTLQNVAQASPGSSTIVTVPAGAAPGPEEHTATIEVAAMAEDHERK
inactive: IRAK-1-4 Inhibitor I -0.021 | ibrutinib 0.061 | [1] -0.022 | ralimetinib 0.018 | [2] -0.158 | [3] 0.006 | [4] -0.128 | pinometostat 0.145 | [5] 0.004 | [7] 0.038 | [8] -0.033 | [9] 0.041 | [10] -0.066 | Nexturastat A 0.09 | vemurafenib 0.012 | [11] 0.041 | [12] -0.088 | givinostat 0.087 | barasertib 0.029
active: [6] -0.367

FEN1 (UniProt P39748)
Chain of UniProt P39748 (P39748 whole entry, looked up): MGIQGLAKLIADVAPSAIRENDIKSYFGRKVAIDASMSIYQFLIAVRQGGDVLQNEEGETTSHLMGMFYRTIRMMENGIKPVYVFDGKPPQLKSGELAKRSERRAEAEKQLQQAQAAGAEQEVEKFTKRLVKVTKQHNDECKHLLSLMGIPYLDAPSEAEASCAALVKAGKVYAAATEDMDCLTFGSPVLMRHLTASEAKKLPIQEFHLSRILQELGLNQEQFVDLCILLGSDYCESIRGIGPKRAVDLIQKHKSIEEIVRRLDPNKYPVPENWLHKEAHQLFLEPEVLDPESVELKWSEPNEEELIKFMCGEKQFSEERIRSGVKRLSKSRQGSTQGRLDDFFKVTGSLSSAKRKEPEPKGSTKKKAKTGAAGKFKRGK
inactive: IRAK-1-4 Inhibitor I -0.071 | ibrutinib -0.016 | [1] -0.116 | ralimetinib -0.008 | [2] -0.368 | [3] -0.393 | [4] 0.039 | pinometostat -0.03 | [5] -0.067 | [6] -0.016 | [7] 0.018 | [8] -0.08 | [9] 0.045 | [10] 0.057 | Nexturastat A -0.194 | vemurafenib 0.121 | [11] 0.022 | [12] -0.03 | givinostat 0.096 | barasertib 0.088

FNTB (UniProt P49356)
inactive: IRAK-1-4 Inhibitor I 0.017 | ibrutinib 0.309 | [1] -0.028 | ralimetinib -0.016 | [2] -0.025 | [3] 0.074 | [4] -0.033 | pinometostat -0.003 | [5] -0.146 | [6] -0.087 | [7] 0.032 | [8] -0.058 | [9] 0 | [10] 0 | Nexturastat A -0.041 | vemurafenib 0.011 | [11] -0.052 | [12] 0.029 | givinostat -0.083 | barasertib -0.034

FDFT1 (UniProt P37268)
Chain of UniProt P37268 (P37268 whole entry, looked up): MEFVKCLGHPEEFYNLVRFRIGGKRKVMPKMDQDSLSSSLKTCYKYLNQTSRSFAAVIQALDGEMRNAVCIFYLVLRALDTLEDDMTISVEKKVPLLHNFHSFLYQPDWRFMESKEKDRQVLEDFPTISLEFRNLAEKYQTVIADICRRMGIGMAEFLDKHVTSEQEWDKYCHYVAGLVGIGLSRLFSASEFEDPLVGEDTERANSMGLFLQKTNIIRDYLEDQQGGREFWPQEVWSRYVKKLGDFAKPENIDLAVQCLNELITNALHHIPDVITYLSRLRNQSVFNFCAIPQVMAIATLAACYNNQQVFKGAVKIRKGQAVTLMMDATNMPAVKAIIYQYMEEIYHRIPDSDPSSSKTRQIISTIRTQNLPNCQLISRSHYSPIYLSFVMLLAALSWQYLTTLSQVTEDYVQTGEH
inactive: IRAK-1-4 Inhibitor I 0.001 | ibrutinib 0.007 | [1] -0.025 | ralimetinib -0.028 | [2] -0.015 | [3] -0.083 | [4] 0.077 | pinometostat -0.042 | [5] 0.012 | [6] -0.06 | [7] -0.008 | [8] 0.01 | [9] 0.063 | [10] -0.034 | Nexturastat A 0.01 | vemurafenib 0 | [11] 0.092 | [12] 0.1 | givinostat -0.018 | barasertib 0.009

GABPA (UniProt Q06546)
Chain of UniProt Q06546 (Q06546 whole entry, looked up): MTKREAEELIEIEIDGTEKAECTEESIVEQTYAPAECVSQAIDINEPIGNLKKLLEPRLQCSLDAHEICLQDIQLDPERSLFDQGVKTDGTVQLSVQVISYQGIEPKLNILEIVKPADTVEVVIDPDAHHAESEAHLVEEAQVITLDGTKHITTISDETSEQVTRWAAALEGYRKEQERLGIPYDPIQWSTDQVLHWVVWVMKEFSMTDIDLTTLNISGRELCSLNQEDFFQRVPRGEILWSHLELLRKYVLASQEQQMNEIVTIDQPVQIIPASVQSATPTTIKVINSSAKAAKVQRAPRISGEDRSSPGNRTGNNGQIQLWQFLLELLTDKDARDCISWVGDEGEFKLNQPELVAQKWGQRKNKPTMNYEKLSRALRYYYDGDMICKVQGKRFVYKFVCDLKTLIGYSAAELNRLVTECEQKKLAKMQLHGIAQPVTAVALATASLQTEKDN
inactive: IRAK-1-4 Inhibitor I -0.004 | ibrutinib -0.014 | [1] -0.054 | ralimetinib 0.001 | [2] -0.107 | [3] -0.243 | [4] -0.013 | pinometostat -0.007 | [5] -0.043 | [6] -0.175 | [7] -0.007 | [8] -0.011 | [9] 0.064 | [10] 0.039 | Nexturastat A 0.008 | vemurafenib 0.062 | [11] 0.09 | [12] -0.004 | givinostat 0.17 | barasertib 0.022

FMC1 (UniProt Q96HJ9)
Chain of UniProt Q96HJ9 (Q96HJ9 whole entry, looked up): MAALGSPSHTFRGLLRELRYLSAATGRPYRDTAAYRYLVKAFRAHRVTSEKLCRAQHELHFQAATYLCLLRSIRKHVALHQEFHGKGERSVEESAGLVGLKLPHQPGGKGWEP
inactive: IRAK-1-4 Inhibitor I -0.06 | ibrutinib 0.008 | [1] 0.066 | ralimetinib -0.098 | [2] -0.006 | [3] 0.01 | [4] 0.125 | pinometostat 0.047 | [5] -0.041 | [6] 0.02 | [7] -0.036 | [8] -0.029 | [9] 0.027 | [10] 0.004 | Nexturastat A -0.038 | vemurafenib -0.065 | [11] 0.014 | [12] -0.074 | givinostat -0.051 | barasertib 0.022

FUCA2 (UniProt Q9BTY2)
Chain of UniProt Q9BTY2 (Q9BTY2 whole entry, looked up): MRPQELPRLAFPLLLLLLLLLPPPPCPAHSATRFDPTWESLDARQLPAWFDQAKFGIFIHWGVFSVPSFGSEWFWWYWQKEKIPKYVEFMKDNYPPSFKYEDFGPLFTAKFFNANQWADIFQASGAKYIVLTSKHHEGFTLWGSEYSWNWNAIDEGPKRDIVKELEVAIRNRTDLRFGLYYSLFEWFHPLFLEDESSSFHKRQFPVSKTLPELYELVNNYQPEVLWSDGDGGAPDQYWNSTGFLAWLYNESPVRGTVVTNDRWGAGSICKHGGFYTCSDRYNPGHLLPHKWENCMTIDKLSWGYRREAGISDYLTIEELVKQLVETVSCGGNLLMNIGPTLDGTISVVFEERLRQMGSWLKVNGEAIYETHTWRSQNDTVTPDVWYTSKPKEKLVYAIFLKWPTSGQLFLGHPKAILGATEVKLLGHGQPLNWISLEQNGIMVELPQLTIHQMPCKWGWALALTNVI
inactive: IRAK-1-4 Inhibitor I -0.078 | ibrutinib 0.043 | [1] -0.056 | ralimetinib 0.019 | [2] 0.026 | [3] -0.09 | [4] -0.004 | pinometostat 0.036 | [5] -0.036 | [6] -0.12 | [7] 0.015 | [8] 0 | [9] 0.016 | [10] -0.02 | Nexturastat A -0.025 | vemurafenib 0.005 | [11] -0.053 | [12] -0.025 | givinostat -0.028 | barasertib -0.01

GTF2B (UniProt Q00403)
inactive: IRAK-1-4 Inhibitor I -0.063 | ibrutinib -0.064 | [1] -0.023 | ralimetinib 0.044 | [2] -0.215 | [3] -0.125 | [4] 0.068 | pinometostat 0 | [5] -0.026 | [6] 0.07 | [7] -0.018 | [8] -0.092 | [9] 0.097 | [10] 0.097 | Nexturastat A -0.031 | vemurafenib 0.104 | [11] 0.167 | [12] 0.017 | givinostat 0.058 | barasertib 0.044

HDHD2 (UniProt Q9H0R4)
Chain of UniProt Q9H0R4 (Q9H0R4 whole entry, looked up): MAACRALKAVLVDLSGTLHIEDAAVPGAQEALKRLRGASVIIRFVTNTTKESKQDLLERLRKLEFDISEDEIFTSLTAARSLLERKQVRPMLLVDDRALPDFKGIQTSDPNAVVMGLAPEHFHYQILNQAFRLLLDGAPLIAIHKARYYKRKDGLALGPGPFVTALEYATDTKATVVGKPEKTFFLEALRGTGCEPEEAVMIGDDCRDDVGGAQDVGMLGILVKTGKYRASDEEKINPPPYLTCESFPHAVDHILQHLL
inactive: IRAK-1-4 Inhibitor I 0.007 | ibrutinib -0.019 | [1] 0.021 | ralimetinib -0.006 | [2] -0.168 | [3] 0.024 | [4] -0.037 | pinometostat -0.018 | [5] -0.025 | [6] 0.003 | [7] 0.059 | [8] 0.028 | [9] 0.023 | [10] 0.014 | vemurafenib 0.02 | [11] 0.007 | [12] -0.028 | givinostat 0.007 | barasertib 0.011
active: Nexturastat A -0.316

HNRNPH2 (UniProt P55795)
inactive: IRAK-1-4 Inhibitor I -0.081 | ibrutinib -0.024 | [1] -0.134 | ralimetinib 0.137 | [2] -0.067 | [4] 0.124 | pinometostat 0 | [5] 0.193 | [6] -0.104 | [7] 0.064 | [8] -0.027 | [9] 0.079 | [10] 0.058 | Nexturastat A 0.044 | vemurafenib 0.048 | [11] 0.208 | [12] 0.095 | givinostat 0.109 | barasertib 0.014
active: [3] -0.345

GLS (UniProt O94925)
Chain of UniProt O94925 (O94925 whole entry, looked up): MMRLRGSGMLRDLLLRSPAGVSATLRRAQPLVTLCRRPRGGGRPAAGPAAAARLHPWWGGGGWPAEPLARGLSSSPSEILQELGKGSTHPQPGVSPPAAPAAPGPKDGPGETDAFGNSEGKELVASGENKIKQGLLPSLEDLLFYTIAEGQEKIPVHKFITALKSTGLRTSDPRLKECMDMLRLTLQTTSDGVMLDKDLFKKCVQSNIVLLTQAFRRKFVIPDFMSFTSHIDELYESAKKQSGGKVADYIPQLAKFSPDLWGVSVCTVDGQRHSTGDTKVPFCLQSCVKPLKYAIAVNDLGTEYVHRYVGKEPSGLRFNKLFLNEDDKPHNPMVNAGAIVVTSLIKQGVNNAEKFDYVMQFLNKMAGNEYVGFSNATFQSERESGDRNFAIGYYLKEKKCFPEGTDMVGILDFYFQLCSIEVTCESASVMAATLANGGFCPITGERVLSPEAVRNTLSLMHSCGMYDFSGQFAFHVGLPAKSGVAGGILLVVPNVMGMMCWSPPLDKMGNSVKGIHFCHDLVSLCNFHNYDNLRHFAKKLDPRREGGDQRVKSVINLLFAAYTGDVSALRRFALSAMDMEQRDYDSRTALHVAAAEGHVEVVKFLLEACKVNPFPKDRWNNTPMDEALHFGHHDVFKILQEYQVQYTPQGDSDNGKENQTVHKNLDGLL
inactive: IRAK-1-4 Inhibitor I 0.051 | ibrutinib -0.096 | [1] 0.002 | ralimetinib -0.071 | [2] -0.14 | [3] 0.004 | [4] 0.032 | pinometostat -0.037 | [5] 0.008 | [6] 0.002 | [7] -0.013 | [8] -0.072 | [9] -0.024 | [10] 0.034 | Nexturastat A -0.065 | vemurafenib 0.096 | [11] 0.132 | [12] 0.062 | givinostat 0.041 | barasertib 0.054

IFRD1 (UniProt O00458)
inactive: IRAK-1-4 Inhibitor I 0.033 | ibrutinib 0.058 | [1] 0.203 | ralimetinib -0.014 | [2] -0.002 | [3] -0.035 | [4] 0.168 | pinometostat -0.029 | [5] -0.095 | [7] 0.123 | [8] 0.033 | [9] 0.098 | [10] -0.04 | Nexturastat A -0.103 | vemurafenib 0.001 | [11] 0.058 | [12] -0.111 | givinostat -0.154 | barasertib -0.079
active: [6] -1.05

GALC (UniProt P54803)
Chain of UniProt P54803 (P54803 whole entry, looked up): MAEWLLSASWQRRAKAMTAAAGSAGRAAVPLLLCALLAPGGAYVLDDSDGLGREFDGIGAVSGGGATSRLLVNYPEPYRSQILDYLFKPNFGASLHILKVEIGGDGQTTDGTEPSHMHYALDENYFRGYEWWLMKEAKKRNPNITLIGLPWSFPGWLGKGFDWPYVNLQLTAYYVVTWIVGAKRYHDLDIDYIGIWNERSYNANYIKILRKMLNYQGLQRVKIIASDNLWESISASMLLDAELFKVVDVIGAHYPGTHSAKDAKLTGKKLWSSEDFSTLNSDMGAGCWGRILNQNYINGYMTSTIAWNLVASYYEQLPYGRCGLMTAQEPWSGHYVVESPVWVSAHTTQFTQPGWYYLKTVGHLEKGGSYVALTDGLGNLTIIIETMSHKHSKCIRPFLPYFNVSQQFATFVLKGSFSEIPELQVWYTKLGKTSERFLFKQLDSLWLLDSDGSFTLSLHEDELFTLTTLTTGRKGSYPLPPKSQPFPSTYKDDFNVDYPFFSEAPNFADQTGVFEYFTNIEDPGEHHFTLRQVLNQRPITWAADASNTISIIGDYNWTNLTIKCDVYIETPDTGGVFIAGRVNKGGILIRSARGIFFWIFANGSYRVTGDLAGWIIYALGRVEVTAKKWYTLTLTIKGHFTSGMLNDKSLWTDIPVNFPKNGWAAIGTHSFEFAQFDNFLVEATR
inactive: IRAK-1-4 Inhibitor I 0.053 | ibrutinib 0.017 | [1] 0.016 | ralimetinib -0.012 | [2] 0.041 | [3] -0.122 | [4] 0.05 | pinometostat 0.067 | [5] 0.035 | [6] -0.003 | [7] 0.002 | [8] -0.032 | [9] 0 | [10] -0.013 | Nexturastat A 0.012 | vemurafenib -0.03 | [11] -0.03 | [12] -0.049 | givinostat 0.036 | barasertib 0.002
